PubChem BioAssay AID1159580 (chemical genetic matrix, 2015)
The whole screen tested about 5,500 compounds, of which about 2,000 (36%) were called active. Not shown: some 18% with an inconclusive outcome. Cut-off read from the data, not from the text of the source: active = normalized growth mostly below about 0.91 (no sharp cut-off); inconclusive = no clear call, values can overlap the other calls; inactive = mostly above about 0.92. The list shows a part of the results.

Test: chemical genetic growth profiling, strain panel (AID 1159580);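 note: tested at 20 µM; growth read once vehicle control cultures reached saturation at 30 °C; 1 = growth at the plate median or of vehicle wells; lower values mean less growth of the strain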
Conditions: S. cerevisiae deletion strains, growth OD

Measured: normalized growth

CC(=O)O[C@@H]1CC(=O)[C@@]2(C)C(CC(=O)[C@]3(C)C2CC[C@@]2(C)[C@H](c4ccoc4)OC(=O)C4OC423)C1(C)C (some centres undefined)
inactive: locus YBR021W, strain FUR4, hits give low values 0.98 | locus YBR229C, strain ROT2, hits give low values 0.991 | locus YCL029C, strain bik1, hits give low values 1.01 | locus YDL035C, strain GPR1, hits give low values 0.987 | locus YDL074C, strain BRE1, hits give low values 0.976 | locus YDL101C, strain DUN1, hits give low values 0.996 | locus YDL134C, strain PPH21, hits give low values 1.01 | locus YDL185W, strain tfp1, hits give low values 1.02 | locus YDL192W, strain arf1, hits give low values 1.01 | locus YDR101C, strain arx1, hits give low values 1 | locus YDR162C, strain NBP2, hits give low values 1 | locus YDR318W, strain mcm21, hits give low values 1 | locus YDR388W, hits give low values 1.01 | locus YDR502C, strain sam2, hits give low values 1 | locus YEL061C, strain CIN8, hits give low values 0.998 | locus YER110C, hits give low values 1.01 | locus YER155C, strain BEM2, hits give low values 1 | locus YER167W, strain BCK2, hits give low values 0.993 | locus YGL078C, strain dbp3, hits give low values 1.01 | locus YGL086W, strain mad1, hits give low values 1.01 | locus YGL248W, strain PDE1, hits give low values 0.995 | locus YGR135W, strain pre9, hits give low values 1 | locus YGR229C, strain SMI1, hits give low values 0.988 | locus YGR252W, strain gcn5, hits give low values 0.976 | locus YHR079C, strain IRE1 (second series), hits give low values 1.01 | locus YHR094C, strain hxt1, hits give low values 1 | locus YHR129C, strain ARP1, hits give low values 1 | locus YHR200W, strain rpn10, hits give low values 1 | locus YIL066C, strain RNR3, hits give low values 1 | locus YIL073C, strain SPO22, hits give low values 1.04 | locus YIL125W, strain kgd1, hits give low values 1 | locus YIR030C, strain dcg1, hits give low values 1.01 | locus YJL095W, strain BCK1, hits give low values 0.963 | locus YJL134W, strain LCB3, hits give low values 0.999 | locus YJL168C, strain set2, hits give low values 1.01 | locus YJL187C, strain SWE1 (second series), hits give low values 0.996 | locus YKL009W, strain mrt4, hits give low values 1.01 | locus YKL068W, hits give low values 1.01 | locus YKL085W, strain MDH1 (second series), hits give low values 1.03 | locus YKL085W, strain MDH1, hits give low values 1.03 | locus YKL190W, strain CNB1, hits give low values 1 | locus YKR001C, strain vps1, hits give low values 1.01 | locus YLR039C, strain RIC1, hits give low values 1.02 | locus YLR058C, strain SHM2, hits give low values 0.998 | locus YLR102C, strain apc9, hits give low values 1.01 | locus YLR262C, strain YPT6, hits give low values 1.05 | locus YLR268W, strain sec22, hits give low values 0.998 | locus YLR371W, strain rom2, hits give low values 1 | locus YLR418C, strain cdc73, hits give low values 0.996 | locus YML016C, strain PPZ1, hits give low values 1 | locus YML032C, strain rad52, hits give low values 1.01 | locus YML124C, strain tub3, hits give low values 1.01 | locus YMR078C, strain ctf18, hits give low values 1.02 | locus YMR223W, strain ubp8, hits give low values 1.01 | locus YMR307W, strain GAS1, hits give low values 0.994 | locus YNL067W, strain RPL9B, hits give low values 0.997 | locus YNL233W, strain BNI4, hits give low values 0.993 | locus YNL250W, strain rad50, hits give low values 1.04 | locus YNL271C, strain bni1, hits give low values 1 | locus YNL298W, strain CLA4, hits give low values 1.01 | locus YNL307C, strain MCK1, hits give low values 1.03 | locus YNL322C, strain KRE1, hits give low values 1 | locus YNR052C, strain pop2, hits give low values 1.01 | locus YOL006C, strain TOP1, hits give low values 0.912 | locus YOL012C, strain htz1 0.729 | locus YOL147C, strain pex11, hits give low values 1 | locus YOR061W, strain CKA2, hits give low values 1 | locus YOR069W, strain VPS5, hits give low values 0.996 | locus YOR136W, strain idh2, hits give low values 1.02 | locus YOR144C, strain elg1, hits give low values 1.01 | locus YOR184W, strain ser1, hits give low values 1.02 | locus YOR316C, strain cot1, hits give low values 1.01 | locus YPL055C, strain LGE1, hits give low values 0.989 | locus YPL241C, strain CIN2, hits give low values 0.997 | locus YPR119W, strain clb2, hits give low values 1.02 | locus YPR141C, strain kar3, hits give low values 1.01 | locus YPR163C, strain tif3, hits give low values 1.01 | locus YPR167C, strain met16, hits give low values 1.02 | strain wtn01, hits give low values 1.01
